In experiment [1] the target is Calcium and integrin-binding protein 1 (Homo sapiens) (UniProt Q99828). Kind of experiment: Primary qHTS for Identification of Calcium Integrin Binding Protein 1 (CIB1) Competitor (AID 1508620).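 Note: GST tagged CIB1 binding a fluorescein labelled alphaIIb integrin peptide tracer; top concentration of the series differs between compounds.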 Put shortly:
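Fluorescence polarization competition: CIB1-GST (1 uM final) preincubated with compound 15 min at room temperature, then FITC-labeled alphaIIb peptide (100 nM final) added for another 15 min. Polarization read at Ex 480/Em 540.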

Experiment [2] in a line: Primary qHTS for small molecule stabilizers of the endoplasmic reticulum resident proteome: Secreted ER Calcium Modulated Protein (SERCaMP) assay (AID 1508630). Put shortly: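 GLuc-SERCaMP-expressing SH-SY5Y cells, pretreated 16 h with compound, are challenged with thapsigargin to empty ER calcium stores; after 4 h, coelenterazine is added directly to the medium and luminescence is imaged.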

Experiment [3] can be described thus: qHTS to identify inhibitors of the type 1 interferon - major histocompatibility complex class I in skeletal muscle: primary screen against the NCATS Mechanism Interrogation Plate v5.0 (MIPE) Libary (AID 1347411). Note: nearly all actives have a fitted effect of over 65% in size. Note: potency is the fitted concentration of half-maximal effect. Put shortly:
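Immortalized human myoblasts (C25cl48) with HiBit knocked into endogenous HLA-B*08:01 were stimulated with 4 ng/ml IFN-beta and given compounds in 11-point 1:3 titration from 46 uM. After 24 h at 37 C, lytic HiBiT luminescence was read.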
For orientation: qHTS replaces the single test concentration by a dilution series.

Experiment [4] in a line: Primary qHTS for inhibitors of nuclear receptor binding SET domain protein 2 (NSD2) in an isogenic RCH-ACV NSD2 p.E1099K mutant (9B) (AID 1645876). Note: nearly all actives have a fitted effect of over 70% in size. Note: potency is the fitted concentration of half-maximal effect.
The nature of experiment [5]: Primary qHTS for inhibitors of nuclear receptor binding SET domain protein 2 (NSD2) in an RCH-ACV wild type WT cells (2C) (AID 1645877). Note: nearly all actives have a fitted effect of over 70% in size. Note: potency is the fitted concentration of half-maximal effect.
In experiment [6] the target is Calcium and integrin-binding protein 1 (Homo sapiens) (UniProt Q99828). Kind of experiment: Confirmatory qHTS for Identification of Calcium Integrin Binding Protein 1 (CIB1) Competitor (AID 1508617). Note: potency is the fitted concentration of half-maximal effect; nearly all actives have a fitted effect of over 65% in size. Put shortly: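 Confirmatory qHTS measures displacement of a FITC-alphaIIb peptide (100 nM) from CIB1-GST (1 uM) by fluorescence polarization. Calcium-containing HEPES buffer, pH 7.4; two 15 min room-temperature incubations.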
Chain of Calcium and integrin-binding protein 1 (Homo sapiens) (Q99828 whole entry, looked up): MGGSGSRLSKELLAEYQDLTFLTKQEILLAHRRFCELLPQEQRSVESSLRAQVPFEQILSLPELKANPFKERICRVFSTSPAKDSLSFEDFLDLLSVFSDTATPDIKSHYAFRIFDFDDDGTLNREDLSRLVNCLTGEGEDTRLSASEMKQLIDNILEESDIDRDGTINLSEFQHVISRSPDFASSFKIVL

For experiment [7], the target named is Cytochrome P450 2D6 (Homo sapiens) (UniProt P10635). The experiment can be described thus: Cytochrome P450 family 2 subfamily D member 6 (CYP2D6) small molecule antagonists: luciferase biochemical (cell-free) qHTS assay (AID 1645840; active = well fitted curve in the direction sought with a large enough effect in the repeat runs; an effect the other way counts as inactive or inconclusive; note: potency is the fitted concentration of half-maximal effect; nearly all actives have a fitted effect of over 55% in size). Put shortly:
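P450-Glo luminescent screen: recombinant CYP2D6 enzyme–proluciferin substrate mix preincubated with compound 10 min at room temperature, then NADPH regeneration added for 1 h at room temperature. Detection reagent added for 20 min; luciferin light read as relative luminescence units.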

The target in experiment [8] is Cytochrome P450 2C9 (Homo sapiens) (UniProt P11712). Kind of experiment: Cytochrome P450 family 2 subfamily C member 9 (CYP2C9) small molecule antagonists: luciferase biochemical (cell-free) qHTS assay (AID 1645842; active = well fitted curve in the direction sought with a large enough effect in the repeat runs; an effect the other way counts as inactive or inconclusive; note: potency is the fitted concentration of half-maximal effect; nearly all actives have a fitted effect of over 55% in size). Put shortly:
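Luminescence, after 20 min with luciferin detection reagent, reflected CYP2C9 turnover during a 1 h NADPH-driven reaction at 37C. Enzyme-substrate mix contained 0.4% bovine serum albumin and was preincubated with compound 10 min at room temperature.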

“And” between values parts separate entries of the source, which are not always exact repeats. Equal entries are not always repeated. Records with an inconclusive call do not appear. Where a call stands in place of a potency, no number is given. The source made the active and inactive calls. Unless noted, calls come from the whole dose curve; as a rule, active = well fitted curve in the direction sought with a large enough effect; inconclusive = small, poorly fitted or top-dose-only effect, or another doubt; inactive = no such curve, though single readings can be large; an effect the other way counts as inactive or inconclusive.

Chain of Cytochrome P450 2D6 (Homo sapiens) (P10635 whole entry, looked up): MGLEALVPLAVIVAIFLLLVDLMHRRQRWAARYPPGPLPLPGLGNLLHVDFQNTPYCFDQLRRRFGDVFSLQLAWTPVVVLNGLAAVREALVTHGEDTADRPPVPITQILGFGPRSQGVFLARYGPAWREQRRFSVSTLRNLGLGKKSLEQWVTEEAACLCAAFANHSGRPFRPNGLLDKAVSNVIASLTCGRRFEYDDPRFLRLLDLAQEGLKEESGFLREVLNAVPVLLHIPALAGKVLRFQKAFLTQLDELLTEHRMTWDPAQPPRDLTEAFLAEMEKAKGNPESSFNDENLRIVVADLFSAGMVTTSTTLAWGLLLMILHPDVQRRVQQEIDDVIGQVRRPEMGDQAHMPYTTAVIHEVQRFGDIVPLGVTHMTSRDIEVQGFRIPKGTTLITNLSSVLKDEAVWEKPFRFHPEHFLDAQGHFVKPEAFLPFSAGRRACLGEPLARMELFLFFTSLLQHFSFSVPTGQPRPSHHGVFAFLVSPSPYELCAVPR
Chain of Cytochrome P450 2C9 (Homo sapiens) (P11712 whole entry, looked up): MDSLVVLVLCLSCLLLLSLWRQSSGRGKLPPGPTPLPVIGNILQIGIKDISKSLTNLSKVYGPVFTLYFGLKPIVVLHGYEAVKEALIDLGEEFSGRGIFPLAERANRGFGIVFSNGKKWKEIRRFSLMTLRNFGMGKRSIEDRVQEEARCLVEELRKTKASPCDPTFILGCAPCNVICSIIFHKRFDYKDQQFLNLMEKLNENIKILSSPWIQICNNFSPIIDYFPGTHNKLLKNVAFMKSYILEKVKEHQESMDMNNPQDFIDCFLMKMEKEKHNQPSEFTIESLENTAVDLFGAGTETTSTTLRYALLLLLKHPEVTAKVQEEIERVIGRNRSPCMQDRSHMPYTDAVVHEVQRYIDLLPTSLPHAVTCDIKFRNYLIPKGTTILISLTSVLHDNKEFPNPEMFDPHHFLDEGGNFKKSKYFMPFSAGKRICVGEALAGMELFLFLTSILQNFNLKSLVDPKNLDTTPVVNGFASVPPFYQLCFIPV

Take `N#CC(=C(N)Sc1ccc(N)cc1)c1ccccc1C(F)(F)F`: in experiment [1], the Potency entry was “inactive”. In experiment [2], the outcome was inactive.

`COc1cccc2c1C(=O)c1c(O)c3c(c(O)c1C2=O)C[C@@](O)(C(=O)CO)C[C@@H]3O[C@H]1C[C@H](N)[C@H](OC2CCCCO2)[C@H](C)O1` (some centres not stated): the Potency in experiment [3] was 2.62 µM (active) and 2.34 µM (active); in experiment [4], 93.4 nM (active) and 2.63 µM (active); in experiment [5], 52.5 nM (active) and 2.95 µM (active). Besides, in experiment [2], the outcome was inactive.

Take `NS(=O)(=O)OC[C@@H]1C[C@@H](n2ccc3c(N[C@H]4CCc5ccccc54)ncnc32)C[C@H]1O`: the Potency entry in experiment [1] was “inactive”.

Consider `Cc1coc2c1C(=O)C(=O)c1c-2ccc2c(C)cccc12`, for which the Potency was 39.8 µM (active) in experiment [6], 3.38 µM (active) in experiment [7] and 9.52 µM (active) in experiment [8]. For the same molecule, the Potency entry in experiment [1], in experiment [4] and in experiment [5] was “inactive” in each case.

For `CC(C=CC1=C(C)CCCC1(C)C)=CC=CC(C)=CC(=O)Nc1ccc(O)cc1`, the Potency entry in experiment [1] is “inactive”.

For the molecule `COC(=O)[C@H](CCCN=C(N)N)NS(=O)(=O)c1ccc(C)cc1`, the Potency entry in experiment [3], in experiment [1], in experiment [4] and in experiment [5] was “inactive” in each case.

Consider `C[N+]1(C)[C@@H]2C[C@@H](OC(=O)C(O)(c3cccs3)c3cccs3)C[C@H]1[C@@H]1O[C@@H]12`, for which the Potency entry in experiment [1] was “inactive”.

In the case of `Cc1onc(-c2ccccc2)c1C(=O)N[C@@H]1C(=O)N2[C@@H](C(=O)O)C(C)(C)S[C@@H]12`, the Potency result in experiment [1] is “inactive”. In experiment [2], the outcome was inactive.

Regarding `C[C@]12C=CC(=O)N[C@@H]1CC[C@H]1[C@H]3CC[C@@H](C(=O)Nc4cc(C(F)(F)F)ccc4C(F)(F)F)[C@@]3(C)CC[C@@H]12`, in experiment [1], the Potency entry was “inactive”. Further, the result in experiment [2] was inactive.

Turning to `C[C@@H]1[C@H](C)CC[C@]2(C(=O)O)CC[C@]3(C)C(=CC[C@@H]4[C@@]5(C)C[C@@H](O)[C@H](O)[C@@](C)(CO)[C@H]5CC[C@]43C)[C@@H]12`, the Potency entry in experiment [1] is “inactive”. In addition, the outcome in experiment [2] was inactive.

For `CC(C)N(CC[C@H](c1ccccc1)c1cc(CO)ccc1O)C(C)C`, the Potency entry in experiment [1] is “inactive”. Also, the outcome in experiment [2] was inactive.

In the case of `C=C1C(=O)O[C@H]2[C@@H]1CCC(C)=CCC[C@@]1(C)O[C@@H]21`, the Potency entry in experiment [1] is “inactive”. Besides, the result in experiment [2] was inactive.

As to `CC(=CC(=O)Nc1ccccc1C(=O)O)c1ccc2ccccc2c1`, in experiment [1], the Potency entry was “inactive”. Besides, the outcome in experiment [2] was inactive.

Turning to `CC(=O)N[C@H]1[C@@H]([C@H](O)[C@H](O)CO)OC(C(=O)O)=C[C@@H]1N=C(N)N`, the Potency entry in experiment [1] was “inactive”. Moreover, the outcome in experiment [2] was inactive.

With `CC[C@H]1OC(=O)[C@H](C)[C@@H](O[C@H]2C[C@@](C)(OC)[C@@H](O)[C@H](C)O2)[C@H](C)[C@@H](O[C@@H]2O[C@H](C)C[C@H](N(C)C)[C@@H]2O)[C@](C)(OC)C[C@@H](C)C(=O)[C@H](C)[C@@H](O)[C@]1(C)O`, in experiment [1], the Potency result is “inactive”. Moreover, the outcome in experiment [2] was inactive.

As to `C=CC1=C(C(=O)O)N2C(=O)[C@@H](NC(=O)C(=NO)c3csc(N)n3)[C@H]2SC1`, in experiment [1], the Potency result was “inactive”. Also, the outcome in experiment [2] was inactive.

Turning to `C#C[C@]1(O)CC[C@@H]2[C@@H]3CCc4cc(O)ccc4[C@H]3CC[C@@]21C`, the Potency entry in experiment [1] was “inactive”. Besides, the outcome in experiment [2] was inactive.

In the case of `O=C(C=Cc1ccc(CN(CCO)CCc2c[nH]c3ccccc23)cc1)NO`, in experiment [1], the Potency entry was “inactive”. Moreover, in experiment [2], the outcome was inactive.

Consider `C=CC(=O)Nc1cc(NC(=O)c2ccc(C)c(NC(=O)c3ccno3)c2)cc(C(F)(F)F)c1`, for which the Potency entry in experiment [1] is “inactive”. Further, in experiment [2], the result was inactive.

As to `CCc1cnn2c(NCc3ccc[n+]([O-])c3)cc(N3CCCC[C@@H]3CCO)nc12`, in experiment [1], the Potency result is “inactive”. Further, in experiment [2], the outcome was inactive.

Consider `C[C@@H](Oc1ccc2[nH]nc(C=Cc3cnn(CCO)c3)c2c1)c1c(Cl)cncc1Cl`, for which, in experiment [1], the Potency result was “inactive”. The result in experiment [2] was inactive.

For `Cc1nc(NC(=O)N2CCC[C@@H]2C(N)=O)sc1-c1ccnc(C(C)(C)C(F)(F)F)c1`, in experiment [1], the Potency entry is “inactive”. Further, the result in experiment [2] was inactive.

Regarding `C[C@H]1C[C@H]2[C@@H]3CCC4=CC(=O)C=C[C@]4(C)[C@@H]3C(=O)C[C@]2(C)[C@@]1(O)C(=O)CO`, the Potency result in experiment [1] was “inactive”. The outcome in experiment [2] was inactive.

Regarding `CN[C@H]1[C@@H](O)[C@@H]2O[C@@H]3O[C@H](C)CC(=O)[C@]3(O)O[C@@H]2[C@@H](NC)[C@H]1O`, the Potency result in experiment [1] was “inactive”. Moreover, the result in experiment [2] was inactive.

Take `CC(C)OC(=O)[C@H](C)N[P@](=O)(OC[C@H]1O[C@@H](n2ccc(=O)[nH]c2=O)[C@](C)(F)[C@H]1O)Oc1ccccc1`: the Potency entry in experiment [1] was “inactive”. In experiment [2], the outcome was inactive.

For `CS[C@H]1SC[C@@H]2C(=O)N(C)[C@H](C(C)C)C(=O)OC[C@H](NC(=O)c3cnc4ccccc4n3)C(=O)N[C@H](C)C(=O)N(C)[C@@H]1C(=O)N(C)[C@H](C(C)C)C(=O)OC[C@H](NC(=O)c1cnc3ccccc3n1)C(=O)N[C@H](C)C(=O)N2C`, in experiment [1], the Potency entry was “inactive”. For the same molecule, the result in experiment [2] was inactive.

Regarding `COc1cc(N2CCC(C(N)=O)CC2)ccc1Nc1nc(N)c(Cl)c(Nc2ccccc2S(=O)(=O)C(C)C)n1`, the Potency entry in experiment [1] was “inactive”. For the same molecule, in experiment [2], the outcome was inactive.

As for `Cn1cc(C=CC(=O)c2cccc(F)c2)cc1C=CC(=O)NO`, the Potency entry in experiment [1] is “inactive”. The outcome in experiment [2] was inactive.

For `O=C(C=CC=Cc1ccc2c(c1)OCO2)N1CCCCC1`, in experiment [1], the Potency result was “inactive”. Moreover, in experiment [2], the outcome was inactive.

With `Cc1cc(-c2nnc3n2CCCCC3)c(C)n1-c1ccccc1`, the Potency result in experiment [1] was “inactive”. Moreover, the outcome in experiment [2] was inactive.

`C=CCNc1c(O)cc2c(O)c1C[C@@H](C)C[C@H](OC)[C@@H](O)[C@@H](C)C=C(C)[C@H](OC(N)=O)[C@@H](OC)C=CC=C(C)C(=O)N2`: the Potency result in experiment [1] was “inactive”. In experiment [2], the outcome was inactive.

The values are drawn from PubChem BioAssay (NCATS).
